Source: PubChem BioAssay
Calls of active or inactive are those of the source. The rule behind the calls is not given here. Where a SMILES comes first, the peptide text is derived from it. The star is where a group is joined. Boc = CC(C)(C)OC(=O)*; OBn = c1ccc(CO*)cc1

Each compound was assayed on Botulinum neurotoxin type F light chain protease (Clostridium botulinum) (assay: Botulinum neurotoxin type F light chain protease inhibition, multiplex microsphere flow cytometry, validation set (AID 588459)). Conditions: multiplex microsphere protease substrate cleavage assay, at 10 µM, active compounds read high.

Row | SMILES | inhibition
1 | COc1ccc2oc(C)c(C(N)=O)c2c1 | -1.6% (inactive)
2 | COc1ccc(-c2nnc(-c3cc4c(ccc5ccccc54)oc3=O)o2)cc1 | -0.8% (inactive)
3 | CNc1c2c(nn1C)CCCC2 | 0.6% (inactive)
4 | O=C(NCCc1ccccc1)C1CCN(C2CCN(Cc3ccco3)CC2)CC1 | -0.8% (inactive)
5 | O=C1OC(Nc2ccc3c(c2)OCO3)c2ccccc21 (centres undefined) | 0.9% (inactive)
6 | CC1(CC(=O)Nc2ccccc2)NC(=S)N(c2ccccc2)N1 (centres undefined) | 3% (inactive)
7 | C[N+](C)(C)CCCC(=O)c1ccc2c(c1)OCO2 | -4% (inactive)
8 | CCOC(=O)C1=C(N)Oc2c(oc(CO)cc2=O)C1c1ccc(F)c(F)c1 (centres undefined) | 2.1% (inactive)
9 | CN1CCC(OC(c2ccccc2)c2ccccc2)CC1 | -0.8% (inactive)
10 | O=C1[C@@H]2CSCN2C(=O)CN1Cc1ccc(F)cc1 | 1.2% (inactive)
11 | COc1cc2c(cc1O)CCN(C(=O)c1ccco1)C2C (centres undefined) | 4.3% (inactive)
12 | O=C(CN1C(=O)c2ccccc2S1(=O)=O)Nc1ccccc1 | 2.3% (inactive)
13 | C[C@]12CC[C@@H]3c4ccc(O)cc4C(=O)C[C@H]3[C@@H]1CC[C@@H]2O | 1.2% (inactive)
14 | CC(C)CC(NC(=O)C(NC(=O)OC(C)(C)C)C(C)C)C(=O)NC(CCC(=O)OCc1ccccc1)C(N)=O (stereo not drawn) (Boc-Val-Leu-Glu(OBn)-NH2; configuration not given here) | 2.1% (inactive)
15 | COc1cc(CNc2nnnn2C)ccc1OCc1ccc(F)cc1Cl | -4.9% (inactive)
16 | Cc1ccc(Cl)c(OCCCN(C)Cc2ccccc2)c1 | 2.8% (inactive)
17 | CN1CCN(CCCN2c3ccccc3Sc3ccc(Cl)cc32)CC1 | -3.9% (inactive)
18 | Cc1[nH]c2ccccc2c1C(=O)CN1CCCC1 | 0.8% (inactive)
19 | COc1cc2c(cc1OC)C(c1cc(OC)c(OC)c(OC)c1)NCC2 (centres undefined) | 2.3% (inactive)
20 | COc1cc2c(cc1OC)/C(=C/c1ccc(Cl)cc1)C(=O)OC2 | -0.2% (inactive)

Row | SMILES | inhibition
21 | CN(C)C(=O)CCCCCCCCC(=O)N(C)C | -2.7% (inactive)
22 | COc1cccc(-n2cc(CNCc3c(C(=O)N(C)C)nc4ccc(Cl)cn34)cn2)c1 | 1.3% (inactive)
23 | O=C(NC(=S)Nc1ccc(N2CCN(C(=O)c3ccccc3)CC2)cc1)c1cccs1 | -8.9% (inactive)
24 | COc1ccc(C(=O)O)cc1F | -1.9% (inactive)
25 | O=C1C(Cc2ccccc2)NC(=S)N1c1ccccc1 (centres undefined) | 3.8% (inactive)
26 | CC(C)[N+]1(C)[C@@H]2CC[C@H]1CC(OC(=O)C(CO)c1ccccc1)C2 (some centres undefined) | -2.9% (inactive)
27 | COc1cc2c3c(c1)C(C)CC(C)(C)N3C(=O)C2=O (centres undefined) | -6.7% (inactive)
28 | COc1cc2c(cc1OC)CN(C(=O)c1ccc(S(=O)(=O)N(C)c3ccccc3)cc1)CC2 | 0.9% (inactive)
29 | C=CCc1cccc2cc(C(=O)Nc3ccc(CC(=O)O)cc3)c(=O)oc12 | 1.3% (inactive)
30 | Clc1cc(-c2ccc(/C=N/n3cnnc3)o2)ccc1Br | -3.6% (inactive)
31 | C#C[C@]1(O)CC[C@H]2[C@@H]3CCc4cc(OC)ccc4[C@H]3CC[C@@]21C | 0.9% (inactive)
32 | C=CCn1c(SCC(=O)NC2CCCCC2)nc2ccccc2c1=O | -0.1% (inactive)
33 | Cc1nc2ccccc2n1CC(=O)NC1CCCC1 | -0.9% (inactive)
34 | CCOc1cc(C)cc2oc(=O)cc(-c3ccccc3)c12 | -2.2% (inactive)
35 | COc1cc(C2C(C(=O)c3ccc(C)o3)=C(O)C(=O)N2Cc2cccnc2)ccc1O (centres undefined) | 1.8% (inactive)
36 | O=C(N/N=C/c1ccc([N+](=O)[O-])o1)c1ccc(O)cc1 | 0.2% (inactive)
37 | COc1ccc(C(C)=O)c2c1OCCO2 | 2.3% (inactive)
38 | O=C(N1CCCCC1)C1(c2ccccc2)CCOCC1 | 1.7% (inactive)
39 | COc1ccc(C2N3CC4(C)CN2CC(C)(C3)C4)cc1OC (centres undefined) | -0.3% (inactive)
